Bioassay records (PubChem)
In the library only some 5.8% were active in any assay of this set; here they are far more common.
KB-V1 cytotox = qHTS assay for MDR1-selective chemotherapeutics: Primary screen using the drug-selected MDR subline cells KB-V1. 3.4% of 400,000 active. KB-V1 MDR cells viability, CellTiter-Glo, 72 h. Potency, µM (doses to about 46.1 µM), actives largely listed as cytotoxic; further: nearly all actives have a fitted effect of over 60% in size
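Cells of the MDR subline KB-V1 are plated, dosed with compound at multiple concentrations, and incubated 72 h at 37 degrees C; CellTiter-Glo is then added and luminescence read after 10 min.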
ALOX12 inh = Primary qHTS assay for inhibitors of human arachidonate 12S-lipoxygenase (ALOX12): Round 2. Potency, µM (doses to about 108 µM), most hits filed as inhibitors. 1.1% of 580,000 active. Polyunsaturated fatty acid lipoxygenase ALOX12 (Homo sapiens), P18054. purified 12hLO, xylenol orange hydroperoxide absorbance
Target sequence (P18054 whole entry, looked up): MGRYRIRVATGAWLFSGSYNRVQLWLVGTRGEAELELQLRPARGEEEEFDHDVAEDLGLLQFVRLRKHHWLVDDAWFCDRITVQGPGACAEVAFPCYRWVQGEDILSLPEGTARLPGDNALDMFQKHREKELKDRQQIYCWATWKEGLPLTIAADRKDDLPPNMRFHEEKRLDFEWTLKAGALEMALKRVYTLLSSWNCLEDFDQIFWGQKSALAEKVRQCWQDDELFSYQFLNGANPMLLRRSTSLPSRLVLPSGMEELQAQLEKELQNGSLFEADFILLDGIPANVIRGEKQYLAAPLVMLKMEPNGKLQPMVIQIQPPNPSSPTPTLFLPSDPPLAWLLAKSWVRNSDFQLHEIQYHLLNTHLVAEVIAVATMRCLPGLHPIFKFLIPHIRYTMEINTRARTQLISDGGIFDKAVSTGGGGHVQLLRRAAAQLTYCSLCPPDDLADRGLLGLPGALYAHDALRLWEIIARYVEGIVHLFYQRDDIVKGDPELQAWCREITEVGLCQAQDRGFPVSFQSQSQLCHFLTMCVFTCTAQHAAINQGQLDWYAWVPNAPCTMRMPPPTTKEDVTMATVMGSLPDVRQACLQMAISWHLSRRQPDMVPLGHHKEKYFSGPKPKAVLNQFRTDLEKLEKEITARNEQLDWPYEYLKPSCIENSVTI
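Purified human 12hLO (150 nM final) in 25 mM Hepes, 0.01% Triton X-100, pH 7.0 was preincubated 15 min at room temperature with compound. Then 40 uM arachidonic acid was added, 30 min. Hydroperoxide was read by Fe-XO absorbance ratio 573/405 nm.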
SW480 rereplic = A quantitative high throughput screen for small molecules that induce DNA re-replication in SW480 colon adenocarcinoma cells; Potency, µM (titrated, usually from 46.1 µM), usual class: activators; 1.8% of 340,000 active; SW480 DNA re-replication, Hoechst DNA content imaging, 48 h; further: nearly all actives have a fitted effect of over 55% in size
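Hoechst fluorescence of nuclei (405 nm excitation, 500-530 nm emission) measured by plate-scanning imager after 48 hr compound exposure at 37 C; re-replication scored as increased number of nuclei with elevated intensity.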
PINK1 expr mod = A Quantitative High throughput Screen to Identify Chemical Modulators of PINK1 Expression | PINK1 immunofluorescence, high-content cytometry, 24 h | 0.2% of 410,000 active | Potency, µM (top dose mostly 76.6 µM), most hits filed as activators; active means well fitted activation curve with a large enough effect; inconclusive means small, poorly fitted or top-dose-only effect; cell line not stated here; further: nearly all actives have a fitted effect of over 65% in size
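A stable cell line was treated with compounds at 5 concentrations for 24 hours, with CCCP as control. PINK1 levels and mitochondrial localization were measured by immunofluorescence with mitochondrial, cell and nuclear markers after fixation, read by laser-scanning cytometry.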
MCF10A rerep = A quantitative high throughput screen for small molecules that induce DNA re-replication in MCF 10a normal breast cells | MCF 10A DNA re-replication, Hoechst nuclear intensity, 48 h | Potency, µM (doses to about 46.1 µM), hits mostly activators | 2.9% of 350,000 active | AID 624296, 2012; further: nearly all actives have a fitted effect of over 50% in size
KB-3-1 cytotox = qHTS assay for MDR1-selective chemotherapeutics: Primary screen using the parental adenocarcinoma cell KB-3-1; KB-3-1 viability, CellTiter-Glo ATP luminescence, 72 h; AID 1347075, 2019; 1.4% of 400,000 active; Potency, µM (top dose mostly 46.1 µM), most hits filed as cytotoxic; further: nearly all actives have a fitted effect of over 60% in size
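Multi-concentration cytotoxicity screen in KB-3-1 cells grown in DMEM lacking phenol red with 10% FBS. After 72 h at 37 °C with compound, ATP-dependent luminescence was recorded.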
A number is an active result; [ ] = dose if it differs, or a comment. Unless noted, the call rests on the fitted dose curve; in most records, active means well fitted curve in the direction sought with a large enough effect; inconclusive means small, poorly fitted or top-dose-only effect, or another doubt; inactive means no such curve, though single readings can be large; an effect the other way counts as inactive or inconclusive.

How did O=C(CC1C=CCC1)N(Cc1cccs1)C1CC1 (stereo unspecified) do in these assays?
ALOX12 inh: inactive

What do the screens show for `Cc1cc(/C=C/c2ccnc3ccccc23)ccc1N`?
KB-V1 cytotox: 23µM; PINK1 expr mod: inactive; KB-3-1 cytotox: inconclusive

How did COc1ccccc1CNC(=O)CSc1nnc(C)n1C1CCCCC1 do in these assays?
ALOX12 inh: inactive

How did CN1C(=O)CCC2(CNC(=O)CCc3nc(-c4ccccc4)no3)CCC=C12 (stereo unspecified) do in these assays?
ALOX12 inh: inactive

Results for O=C(NNS(=O)(=O)c1ccc(Cl)cc1)c1cnn(-c2ccccc2)c1-n1cccc1 ?
KB-V1 cytotox: inactive; ALOX12 inh: inactive; SW480 rereplic: inactive; PINK1 expr mod: inactive; MCF10A rerep: inactive; KB-3-1 cytotox: inactive

How did Cc1ccc(N2CSC3=C(C#N)C(c4cccs4)CC(=O)N3C2)cc1 (stereo unspecified) do in these assays?
KB-V1 cytotox: inactive; ALOX12 inh: inconclusive; SW480 rereplic: inactive; PINK1 expr mod: inactive; MCF10A rerep: inactive; KB-3-1 cytotox: inactive

How did CSc1ccccc1NC(=O)COC(=O)c1ccccc1Cc1ccccc1 do in these assays?
KB-V1 cytotox: inconclusive; ALOX12 inh: inactive; SW480 rereplic: inactive; PINK1 expr mod: inactive; MCF10A rerep: inconclusive; KB-3-1 cytotox: inactive

Results for NC(=O)c1sc2nc3c(c(-c4ccco4)c2c1N)CCC3 ?
KB-V1 cytotox: inconclusive; ALOX12 inh: inactive; SW480 rereplic: inactive; MCF10A rerep: inactive; KB-3-1 cytotox: inactive

Results for COc1ccc(/C=C/C(=O)Nc2cc(C(F)(F)F)ccc2Cl)cc1OC ?
KB-V1 cytotox: 20.6µM; ALOX12 inh: inactive; SW480 rereplic: inactive; PINK1 expr mod: inactive; MCF10A rerep: inactive; KB-3-1 cytotox: inactive

What do the screens show for `COC(=O)[C@]12CCCCC=C1N(Cc1cccc3ccccc13)C(=O)[C@H](CC(=O)NCc1ccc(OC)c(OC)c1)C2`?
KB-V1 cytotox: inconclusive; ALOX12 inh: inactive; PINK1 expr mod: inactive; KB-3-1 cytotox: 5.8µM

What do the screens show for `O=c1[nH]ncc(N/N=C/c2ccccc2)c1Cl`?
KB-V1 cytotox: inconclusive; ALOX12 inh: inactive; SW480 rereplic: inactive; PINK1 expr mod: inactive; MCF10A rerep: inconclusive; KB-3-1 cytotox: inactive

What do the screens show for `Cc1ccc(-c2nnn(CC(=O)N(CC(=O)NCC3CCCO3)c3ccc(F)c(Cl)c3)n2)o1` (stereo unspecified)?
KB-V1 cytotox: 15µM; ALOX12 inh: inactive; SW480 rereplic: inactive; PINK1 expr mod: inactive; MCF10A rerep: inactive; KB-3-1 cytotox: inactive

Results for CCn1c(CNC(=O)COc2ccc(C(C)C)cc2)nnc1SCC(=O)Nc1ccc(F)cc1 ?
KB-V1 cytotox: inactive; ALOX12 inh: inactive; SW480 rereplic: inactive; PINK1 expr mod: inactive; MCF10A rerep: inactive; KB-3-1 cytotox: inactive

Results for CCOC(=O)C1=C[C@@H](C(C)C)N(S(=O)(=O)c2ccc([N+](=O)[O-])cc2)[C@H]1c1ccccc1 ?
KB-V1 cytotox: inconclusive; ALOX12 inh: inactive; PINK1 expr mod: inactive; KB-3-1 cytotox: 11.6µM

How did Cc1ccc(CNC(=O)C2CCCN(S(=O)(=O)c3c(C)noc3/C=C/N(C)C)C2)cc1 (stereo unspecified) do in these assays?
KB-V1 cytotox: inactive; ALOX12 inh: inactive; SW480 rereplic: inactive; PINK1 expr mod: inactive; MCF10A rerep: 14.6µM; KB-3-1 cytotox: inactive

Results for Cc1ccccc1NC(=O)Cc1nc(COC(=O)c2nc(Cl)ccc2Cl)cs1 ?
KB-V1 cytotox: inactive; ALOX12 inh: inconclusive; SW480 rereplic: inactive; PINK1 expr mod: inactive; MCF10A rerep: inactive; KB-3-1 cytotox: inactive

How did Oc1ccccc1N=Nc1ccccc1O do in these assays?
KB-V1 cytotox: inconclusive; ALOX12 inh: inconclusive; SW480 rereplic: inconclusive; PINK1 expr mod: inactive; MCF10A rerep: inactive; KB-3-1 cytotox: 7.3µM

How did COc1ccc(-c2nc(SCC(=O)NC3CCCCC3)n[nH]2)cc1 do in these assays?
KB-V1 cytotox: inconclusive; ALOX12 inh: inactive; SW480 rereplic: 16µM; PINK1 expr mod: inactive; MCF10A rerep: inconclusive; KB-3-1 cytotox: inconclusive

Results for CC1(C)Oc2ccc3ccc(=O)oc3c2/C(=C/Nc2ccc(O)cc2)C1=O ?
KB-V1 cytotox: inconclusive; ALOX12 inh: inactive; SW480 rereplic: inconclusive; PINK1 expr mod: inactive; MCF10A rerep: inconclusive; KB-3-1 cytotox: inactive

What do the screens show for `O=C1Nc2ccccc2O[C@H]2C[C@@H]1N(Cc1ccnc3ccccc13)C2`?
ALOX12 inh: inactive

What do the screens show for `O=C(COC(=O)c1cc(-c2ccco2)nc2ccccc12)NCc1ccccc1`?
KB-V1 cytotox: inactive; ALOX12 inh: 10µM; SW480 rereplic: inactive; PINK1 expr mod: inactive; MCF10A rerep: inconclusive; KB-3-1 cytotox: inactive

How did CCc1ccc(-c2nc(CN3CCC(C(=O)NCCN(CC)c4ccccc4)CC3)c(C)o2)cc1 do in these assays?
KB-V1 cytotox: 4.61µM; ALOX12 inh: inactive; SW480 rereplic: inconclusive; PINK1 expr mod: inactive; MCF10A rerep: inconclusive; KB-3-1 cytotox: inactive

Results for Cc1cccc(-c2ocnc2C(=O)NCCc2ccccc2C)c1 ?
ALOX12 inh: inactive

How did Cn1c(C=O)c(C#Cc2ccccc2)c2ccccc21 do in these assays?
KB-V1 cytotox: inactive; ALOX12 inh: inactive; SW480 rereplic: inconclusive; PINK1 expr mod: inconclusive; MCF10A rerep: 8.2µM; KB-3-1 cytotox: inconclusive

Results for COc1ccc(C(=O)/C=C/C(=O)N(Cc2ccc(F)cc2)C(C(=O)NC2CCCCC2)c2ccncc2)c(O)c1 (stereo unspecified) ?
KB-V1 cytotox: 0.73µM; SW480 rereplic: inconclusive; PINK1 expr mod: inconclusive; MCF10A rerep: inactive; KB-3-1 cytotox: inconclusive

What do the screens show for `CCOC(=O)c1ccc(NC(=O)C2CCCO2)cc1` (stereo unspecified)?
KB-V1 cytotox: inactive; ALOX12 inh: inactive; SW480 rereplic: inactive; PINK1 expr mod: inactive; MCF10A rerep: inactive; KB-3-1 cytotox: inactive

What do the screens show for `COC(=O)C1=CN(c2ccc(F)cc2)C=C(C(=O)OC)C1c1cccc(Br)c1`?
KB-V1 cytotox: inconclusive; ALOX12 inh: inactive; SW480 rereplic: 23.1µM; PINK1 expr mod: inactive; MCF10A rerep: 14.6µM; KB-3-1 cytotox: inconclusive

Results for CCOC(=O)C1CCN(C(c2ccccc2)c2c(O)cc(C)n(Cc3ccccc3)c2=O)CC1 (stereo unspecified) ?
ALOX12 inh: inactive

What do the screens show for `O=C(O)c1cc(F)cc(Br)c1`?
ALOX12 inh: inactive

What do the screens show for `Cc1cc(C(F)F)n2nc(C(=O)Nc3sc4c(c3C#N)CCC4)nc2n1`?
KB-V1 cytotox: 21µM; ALOX12 inh: inconclusive; SW480 rereplic: inactive; PINK1 expr mod: inactive; MCF10A rerep: inactive; KB-3-1 cytotox: inactive

Results for Cc1ccc(-c2cnc(CCC(=O)N(C)C(C)c3ccc(S(C)(=O)=O)cc3)o2)cc1C (stereo unspecified) ?
ALOX12 inh: inactive

What do the screens show for `COc1cc(/C=C2\CCCc3c2nc2ccccc2c3C(=O)O)cc(Br)c1O`?
KB-V1 cytotox: inactive; ALOX12 inh: 50µM; SW480 rereplic: inactive; PINK1 expr mod: inactive; MCF10A rerep: inconclusive; KB-3-1 cytotox: inactive

How did CCOC(=O)/C(=C/c1ccc(OC(F)F)cc1)C1=Nn2c(nnc2-c2ccc(Cl)cc2)SC1 do in these assays?
KB-V1 cytotox: inconclusive; ALOX12 inh: inactive; SW480 rereplic: 7.3µM; PINK1 expr mod: inactive; MCF10A rerep: 3.7µM; KB-3-1 cytotox: inconclusive
